From PubChem BioAssay (NCATS)
Results filed as inconclusive are left out. The source made the active and inactive calls. Unless noted, calls come from the whole dose curve; as a rule, active = well fitted curve in the direction sought with a large enough effect; inconclusive = small, poorly fitted or top-dose-only effect, or another doubt; inactive = no such curve, though single readings can be large; an effect the other way counts as inactive or inconclusive.

How the values were obtained:
[1] = target: ATP-dependent 6-phosphofructokinase (Trypanosoma brucei brucei) (UniProt O15648); experiment: qHTS Assay to Find Inhibitors of T. brucei phosphofructokinase: hit validation (AID 492961);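 note: luminescence reports ADP formed as PFK phosphorylates fructose-6-phosphate with ATP; % is set by controls: 0 for no effect and ±100 for the full control effect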
Chain of ATP-dependent 6-phosphofructokinase (Trypanosoma brucei brucei) (O15648 whole entry, looked up): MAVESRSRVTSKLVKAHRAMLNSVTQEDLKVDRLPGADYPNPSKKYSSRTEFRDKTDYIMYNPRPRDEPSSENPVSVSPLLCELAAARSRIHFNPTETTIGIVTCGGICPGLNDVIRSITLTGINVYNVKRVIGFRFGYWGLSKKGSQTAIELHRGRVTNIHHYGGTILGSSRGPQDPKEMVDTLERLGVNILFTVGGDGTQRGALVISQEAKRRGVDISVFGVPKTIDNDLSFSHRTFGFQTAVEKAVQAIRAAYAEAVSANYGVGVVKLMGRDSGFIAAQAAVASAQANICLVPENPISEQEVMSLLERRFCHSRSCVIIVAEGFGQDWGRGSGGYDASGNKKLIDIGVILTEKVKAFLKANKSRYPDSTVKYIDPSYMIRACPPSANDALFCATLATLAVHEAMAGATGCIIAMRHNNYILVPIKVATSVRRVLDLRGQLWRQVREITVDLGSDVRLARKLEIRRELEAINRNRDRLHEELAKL
In short: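 Percent activity derived from corrected luminescence, normalized between 0x and 1x enzyme controls, then fitted to concentration-response curves. Conditions: 1.25 nM PFK, 0.1 mM ATP, 0.5 mM F6P, 45 min RT.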

[2] = target: Ubiquitin carboxyl-terminal hydrolase 1 (Homo sapiens) (UniProt O94782); experiment: Inhibitors of USP1/UAF1: Pilot qHTS (AID 504865);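 note: rhodamine fluorescence freed from ubiquitin-rhodamine substrate followed over time; top concentration of the series differs between compounds; % is set by controls: 0 for no effect and ±100 for the full control effect; nearly all actives have a fitted effect of over 35% in size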
Chain of Ubiquitin carboxyl-terminal hydrolase 1 (Homo sapiens) (O94782 whole entry, looked up): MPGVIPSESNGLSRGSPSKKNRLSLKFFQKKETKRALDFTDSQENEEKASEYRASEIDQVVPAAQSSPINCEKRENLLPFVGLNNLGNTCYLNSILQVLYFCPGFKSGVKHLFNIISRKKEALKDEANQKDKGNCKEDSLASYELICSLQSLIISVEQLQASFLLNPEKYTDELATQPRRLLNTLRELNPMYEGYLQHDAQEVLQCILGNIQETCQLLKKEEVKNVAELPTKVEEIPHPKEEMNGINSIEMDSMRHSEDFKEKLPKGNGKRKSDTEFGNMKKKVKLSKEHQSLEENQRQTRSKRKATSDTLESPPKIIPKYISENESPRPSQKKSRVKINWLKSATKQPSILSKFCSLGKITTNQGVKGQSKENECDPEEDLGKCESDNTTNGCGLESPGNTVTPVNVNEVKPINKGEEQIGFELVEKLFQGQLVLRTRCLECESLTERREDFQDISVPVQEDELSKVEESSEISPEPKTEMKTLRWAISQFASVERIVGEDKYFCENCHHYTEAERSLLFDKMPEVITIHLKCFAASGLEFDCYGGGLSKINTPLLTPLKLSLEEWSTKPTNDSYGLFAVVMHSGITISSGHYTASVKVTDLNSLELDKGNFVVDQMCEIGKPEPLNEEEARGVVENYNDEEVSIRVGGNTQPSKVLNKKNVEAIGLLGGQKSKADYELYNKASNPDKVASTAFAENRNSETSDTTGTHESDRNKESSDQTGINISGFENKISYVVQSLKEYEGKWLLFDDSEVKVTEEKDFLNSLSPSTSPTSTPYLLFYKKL
In short: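 USP1/UAF1 complex (1nM) preincubated with compound 15 min at room temperature, then Ub-Rho substrate (150nM final) added. Fluorescence read kinetically at 480/540 nm, 6 reads every 60 seconds. Buffer: 50mM HEPES pH 7.8, 0.5mM EDTA, 0.1 mg/ml BSA, 1mM TCEP, 0.01% Tween-20.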

[3] = target: Luciferin 4-monooxygenase (Photinus pyralis) (UniProt P08659); experiment: Biochemical firefly luciferase enzyme assay for NPC (AID 624030);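 note: purified P. pyralis luciferase at 10 nM with luciferin and ATP substrate; 0% = DMSO and -100% = full luciferase inhibition by PTC124 control; nearly all actives have a fitted effect of over 70% in size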
Chain of Luciferin 4-monooxygenase (Photinus pyralis) (P08659 whole entry, looked up): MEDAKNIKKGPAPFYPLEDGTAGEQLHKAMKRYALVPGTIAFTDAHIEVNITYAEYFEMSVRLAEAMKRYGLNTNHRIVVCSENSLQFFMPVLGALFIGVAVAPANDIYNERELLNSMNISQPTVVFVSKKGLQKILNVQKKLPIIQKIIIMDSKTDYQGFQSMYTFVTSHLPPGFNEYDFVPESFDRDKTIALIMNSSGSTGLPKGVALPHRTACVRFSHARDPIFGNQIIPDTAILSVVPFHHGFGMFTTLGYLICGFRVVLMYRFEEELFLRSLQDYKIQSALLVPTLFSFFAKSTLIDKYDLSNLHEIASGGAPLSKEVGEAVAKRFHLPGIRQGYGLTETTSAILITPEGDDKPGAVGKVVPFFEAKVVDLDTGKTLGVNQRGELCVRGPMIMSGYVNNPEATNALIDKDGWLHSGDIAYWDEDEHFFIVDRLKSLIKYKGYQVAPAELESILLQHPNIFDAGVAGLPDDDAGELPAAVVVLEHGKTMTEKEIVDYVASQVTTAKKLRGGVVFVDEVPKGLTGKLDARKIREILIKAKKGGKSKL
In short: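 Counter-screen for direct inhibition of the luciferase enzyme by approved-drug library compounds, run at 10 nM enzyme in 50 mM Tris acetate (final). Luminescence was read within 5 min of enzyme-buffer addition and normalized to PTC124 versus DMSO (0%).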

[4] = S16 Schwann cell viability assay (CellTiter-Glo assay) (AID 624031);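 note: native untransfected S16 rat Schwann cells; cellular ATP luminescence as a viability measure; plate controls were DMSO-treated cells for no effect and cell-free wells for full effect; nearly all actives have a fitted effect of over 70% in size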
In short: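 Cells were seeded at 500-750 per well in phenol red-free DMEM with 10% FBS and left overnight. Compounds or DMSO were pinned in, incubation ran 24 h at 37 °C/5% CO2, then CellTiter-Glo reagent was added and luminescence measured.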

[5] = S16 Schwann cell PMP22 intronic element firefly luciferase assay (AID 624032);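 note: plate controls were DMSO for no effect and PTC124 positive control mean for full effect; nearly all actives have a fitted effect of over 30% in size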
In short: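 Rat S16 Schwann cells stably carrying a PMP22 intronic element-driven Fluc reporter were seeded overnight, then exposed to compounds for 24 h at 37 °C. Luminescence was normalized to PTC124 (positive control) and DMSO (0% activity).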

[6] = S16 Schwann cell PMP22 intronic element beta-lactamase assay (AID 624044; calls by dose curve;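 note: 0% = DMSO and -100% = potassium clavulanate positive control; nearly all actives have a fitted effect of over 15% in size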)
In short: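 Beta-lactamase reporter under a PMP22 intronic regulatory element in stable S16 rat Schwann cells; 24 h compound exposure. 460 nm blue signal normalized between DMSO (0%) and potassium clavulanate, with 535 nm FRET tracking viability; curves classed by r2 and response.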

[7] = NCATS anti-infectives library activity on HEK293 viability as a counter-qHTS vs the C. elegans viability qHTS (AID 1745854);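 note: HEK293 cells exposed to compounds for 24 hr before the viability read; % is set by controls: 0 for no effect and ±100 for the full control effect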
In short: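 Compound titrations (final up to 41.7 uM) were incubated with HEK293 cells for 24 hr at 37C under 5% CO2. Viable cells were quantified with CellTiter-Glo after 10 min at ambient temperature.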

[8] = target: Glutathione peroxidase 1 (Homo sapiens) (UniProt P07203); experiment: Primary qHTS Assay for Inhibitors of Recombinant Selenoprotein Glutathione Peroxidase 1 (GPX1) (AID 1845191); note: nearly all actives have a fitted effect of over 65% in size
Chain of Glutathione peroxidase 1 (Homo sapiens) (P07203 whole entry, looked up): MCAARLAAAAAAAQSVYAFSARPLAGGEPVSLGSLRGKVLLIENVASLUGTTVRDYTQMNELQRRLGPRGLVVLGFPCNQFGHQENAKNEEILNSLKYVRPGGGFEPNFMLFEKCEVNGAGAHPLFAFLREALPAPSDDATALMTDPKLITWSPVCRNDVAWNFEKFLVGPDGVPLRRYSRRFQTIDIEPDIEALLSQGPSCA
In short: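 GPX1 10 nM, GR 100 nM, GSH 1 mM, NADPH 0.5 mM, CHP 0.5 mM (final). 30-min cpd preincubation, RT. Ex340/Em450 read t=0, t=15 min.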

[9] = qHTS profiling for inhibitors of Plasmodium falciparum proliferation (AID 504749);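 note: 0% = DMSO vehicle and full inhibition = artemisinin control; nearly all actives have a fitted effect of over 60% in size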; settings: P. falciparum in erythrocytes, SYBR Green DNA, 72 h, at 28.7 µM (top of the series)
In short: (§1)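 Fluorescence of SYBR Green-bound parasite DNA, read at 485/535 nm, served as the growth measure. Infected erythrocytes were cultured with compound 72 h; artemisinin (0.29 uM) and DMSO wells defined the normalization range.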

3D7 = experiment: as above; settings: P. falciparum in erythrocytes, SYBR Green DNA, 72 h; series mostly up to 28.7 µM
In short: as §1

7G8 = experiment: as above; settings: P. falciparum in erythrocytes, SYBR Green DNA, 72 h; series mostly up to 28.7 µM
In short: as §1

AA1029 = experiment: as above; settings: P. falciparum in erythrocytes, SYBR Green DNA, 72 h; series mostly up to 28.7 µM
In short: as §1

AS120 = experiment: as above; settings: P. falciparum in erythrocytes, SYBR Green DNA, 72 h; series mostly up to 28.7 µM
In short: as §1

ATS189 = experiment: as above; settings: P. falciparum in erythrocytes, SYBR Green DNA, 72 h; series mostly up to 28.7 µM
In short: as §1

ATS95 = experiment: as above; settings: P. falciparum in erythrocytes, SYBR Green DNA, 72 h; series mostly up to 28.7 µM
In short: as §1

C2A = experiment: as above; settings: P. falciparum in erythrocytes, SYBR Green DNA, 72 h; series mostly up to 28.7 µM
In short: as §1

CP185 = experiment: as above; settings: P. falciparum in erythrocytes, SYBR Green DNA, 72 h; series mostly up to 28.7 µM
In short: as §1

CP191 = experiment: as above; settings: P. falciparum in erythrocytes, SYBR Green DNA, 72 h; series mostly up to 28.7 µM
In short: as §1

CP192 = experiment: as above; settings: P. falciparum in erythrocytes, SYBR Green DNA, 72 h; series mostly up to 28.7 µM
In short: as §1

CP194 = experiment: as above; settings: P. falciparum in erythrocytes, SYBR Green DNA, 72 h; series mostly up to 28.7 µM
In short: as §1

CP201 = experiment: as above; settings: P. falciparum in erythrocytes, SYBR Green DNA, 72 h; series mostly up to 28.7 µM
In short: as §1

CP203 = experiment: as above; settings: P. falciparum in erythrocytes, SYBR Green DNA, 72 h; series mostly up to 28.7 µM
In short: as §1

CP211 = experiment: as above; settings: P. falciparum in erythrocytes, SYBR Green DNA, 72 h; series mostly up to 28.7 µM
In short: as §1

CP215 = experiment: as above; settings: P. falciparum in erythrocytes, SYBR Green DNA, 72 h; series mostly up to 28.7 µM
In short: as §1

CP217 = experiment: as above; settings: P. falciparum in erythrocytes, SYBR Green DNA, 72 h; series mostly up to 28.7 µM
In short: as §1

CP237 = experiment: as above; settings: P. falciparum in erythrocytes, SYBR Green DNA, 72 h; series mostly up to 28.7 µM
In short: as §1

CP238 = experiment: as above; settings: P. falciparum in erythrocytes, SYBR Green DNA, 72 h; series mostly up to 28.7 µM
In short: as §1

CP247 = experiment: as above; settings: P. falciparum in erythrocytes, SYBR Green DNA, 72 h; series mostly up to 28.7 µM
In short: as §1

CP250 = experiment: as above; settings: P. falciparum in erythrocytes, SYBR Green DNA, 72 h; series mostly up to 28.7 µM
In short: as §1

CP252 = experiment: as above; settings: P. falciparum in erythrocytes, SYBR Green DNA, 72 h; series mostly up to 28.7 µM
In short: as §1

CP256 = experiment: as above; settings: P. falciparum in erythrocytes, SYBR Green DNA, 72 h; series mostly up to 28.7 µM
In short: as §1

CP260 = experiment: as above; settings: P. falciparum in erythrocytes, SYBR Green DNA, 72 h; series mostly up to 28.7 µM
In short: as §1

CP262 = experiment: as above; settings: P. falciparum in erythrocytes, SYBR Green DNA, 72 h; series mostly up to 28.7 µM
In short: as §1

CC(C)CN(C[C@@H](OP(=O)(O)O)[C@H](Cc1ccccc1)NC(=O)O[C@@H]1CCOC1)S(=O)(=O)c1ccc(N)cc1
inactive: outcome [1] | Potency [2] | Potency [3] | Potency [4] | Potency [5] | Potency [6] | Potency [7] | Potency [8] | activity, negative = inhibition ([9]; parasite line A) -4.75% | activity, negative = inhibition ([9]; parasite line B) 9.93% | Potency (3D7) | Potency (7G8) | Potency (AA1029) | Potency (AS120) | Potency (ATS189) | Potency (ATS95) | Potency (C2A) | Potency (CP185) | Potency (CP191) | Potency (CP192) | Potency (CP194) | Potency (CP201) | Potency (CP203) | Potency (CP211) | Potency (CP215) | Potency (CP217) | Potency (CP237) | Potency (CP238) | Potency (CP247) | Potency (CP250) | Potency (CP252) | Potency (CP256) | Potency (CP260) | Potency (CP262)
